Compound activity from PubChem BioAssay.
Sm TGR block: blocks Schistosoma mansoni thioredoxin glutathione reductase; actives 3% (n = 360,000); Potency, µM (top dose mostly 114 µM), without a hit: at the highest dose activity change, negative = inhibition, most hits filed as inhibitors; purified TGR, DTNB reduction, TNB absorbance 405 nm; note: potency is the fitted concentration of half-maximal effect; nearly all actives have a fitted effect of over 60% in size
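TGR 20 nM + NADPH 100 uM (dispensed conc.), cpd preinc 15 min RT; start with NADPH (500 uM addition) then DTNB (15 mM addition). Kinetic TNB absorbance, 405 nm filter. Four-parameter Hill fit across titration.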
HCMV inh: human cytomegalovirus inhibition; activity change, negative = inhibition, % at 57.5 µM; HFF cells, HCMV-luciferase reporter, 72 h; hits give low values; actives 4.5% (n = 410,000); in the data active = activity change below about -60%; inconclusive = no clear call, values can overlap the other calls; inactive = above about -39%
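Inhibition of viral replication was scored as loss of reporter luminescence in HFFs infected with HCMV-luciferase (MOI 1 PFU/cell) for 72 h; compounds tested at 2 doses, normalized to buffer and Salinomycin controls.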
FMDV inh: foot and mouth disease virus antiviral activity | actives 1.2% (n = 410,000) | Potency, µM (series often up to 57.9 µM), without a hit: at the highest dose activity change, negative = inhibition, actives largely listed as inhibitors | AID 1159524 | FMDV antiviral cell-based qHTS; calls by dose curve; tested in HEK293T cells; note: read-out not given here; potency is the fitted concentration of half-maximal effect; nearly all actives have a fitted effect of over 45% in size
VACV mCherry inh: vaccinia inhibition (mCherry reporter) | Potency, µM (highest dose often 36.5 µM), inactives show at the top dose activity change, negative = inhibition, most hits filed as inhibitors | actives 0.63% (n = 310,000) | Vaccinia virus mCherry reporter infection, fluorescence; calls by dose curve; tested in A549 cells; note: potency is the fitted concentration of half-maximal effect; nearly all actives have a fitted effect of over 35% in size
VACV Venus inh: vaccinia inhibition (Venus reporter). Vaccinia virus Venus reporter expression, fluorescence. Potency, µM (highest dose often 36.5 µM), for inactives: at the highest dose activity change, negative = inhibition, hits mostly inhibitors. actives 0.46% (n = 330,000); calls by dose curve; tested in A549 cells; note: potency is the fitted concentration of half-maximal effect; nearly all actives have a fitted effect of over 30% in size
HCV inh: HCV inhibition; Huh7.5.1 HCVcc-Cre infection, luciferase reporter, 44 h; Potency, µM (top dose mostly 41.8 µM), for inactives: at the top dose activity change, negative = inhibition, hits mostly inhibitors; actives 3.4% (n = 340,000); AID 651820; note: potency is the fitted concentration of half-maximal effect
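Seed cells (1,000/well) for 4 h; treat with compound and infect with HCVcc-Cre, moi about 0.5. Incubate 44 h, then detect luciferase activity.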
* = called active by the depositor; i = inactive; ? = inconclusive; nt = no result shown; [ ] = dose if it differs, or a comment. An excerpt weighted towards active compounds, which were near 9.3% of everything screened. Unless noted, calls come from the whole dose curve; as a rule, active = well fitted curve in the direction sought with a large enough effect; inconclusive = small, poorly fitted or top-dose-only effect, or another doubt; inactive = no such curve, though single readings can be large; an effect the other way counts as inactive or inconclusive. % is set by controls: 0 for no effect and ±100 for the full control effect.

SMILES	Sm TGR block	HCMV inh	FMDV inh	VACV mCherry inh	VACV Venus inh	HCV inh
CCOc1cc(C2C3=C(CCCC3=O)N(C)C3=C2C(=O)CCC3)cc(Cl)c1O	35µM*	-11	19%	nt	-10%	5%
COc1ccc(-n2c(SCC(=O)NCc3ccc(F)cc3)nc3c([nH]c4ccccc43)c2=O)cc1	9%	-24	-8%	-2%	0%	nt
Cc1ccc(C(=O)NCCc2cccs2)cc1	19%	-61*	-71%	nt	nt	-21%
N#C/C(=C\c1ccncc1)c1ccccn1	0%	-78*	-5%	-26%	-24%	?
CN(Cc1ccc(OC(F)F)cc1)C(=O)c1cccc(S(=O)(=O)N2CCN(Cc3ccccc3)CC2)c1	nt	-92*	13µM*	-20%	-22%	5.6µM*
O=C(Nc1ccc2ccccc2c1)c1ccc(Br)o1	4%	53	10%	?	5%	-30%
C/C(=N/NC(=O)OC(C)(C)C)c1ccco1	-20%	42	20%	i	0%	9%
Cc1ccc(-n2c(C)cc(C(=O)CN3CCCCC3)c2C)cc1	-4%	-20	36%	-11%	-6%	?
Cn1nccc1C(=O)Nc1ccc(Cl)cc1	11%	17	nt	0%	-8%	15%
CC1(c2nnc(-c3ccc(F)cc3)o2)CC(c2ccccc2)=NO1 (stereo not drawn)	-1%	-32	-4%	-7%	-16%	?
CC(/C=C/c1ccco1)=N\NC(=O)c1cc(C)[nH]n1	28µM*	0	34%	nt	nt	-5%
CCOC(=O)c1cnc2cc(F)c(F)cc2c1N1CCOCC1	0%	-14	-6%	-2%	-6%	-22%
CCOC(=O)C1=CN(Cc2cccc(F)c2)S(=O)(=O)N(CC)C1c1cccc(OC)c1 (stereo not drawn)	nt	-26	3%	-22%	-11%	5%
C[C@@H]1CN(S(=O)C(C)(C)C)[C@H](CCO)/C1=C\c1ccccc1 (stereo partly drawn)	nt	-18	-11%	-16%	12%	-2%[8.37 µM]
O=C(NC[C@@H]1CC[C@@H](Cc2ccc(-c3ccccc3)cc2)O1)Nc1ccc(Br)cc1	nt	-26	-13%	-18%	?	5µM*
CC1Oc2cc3c(-c4c(O)cc(O)c5c(O)c6c(cc45)OC(C)C(C)C6=O)c(O)cc(O)c3c(O)c2C(=O)C1C (stereo not drawn)	32µM*	nt	?	?	4µM*	?
N/C(=N/OC(=O)c1ccccc1Cl)c1nonc1N	12%	-12	?	i	-10%	13%
O=C(C[n+]1ccc(/C=N/O)cc1)N(Cc1ccccc1)Cc1ccccc1	11%	-68*	-20%	i	-6%	2%
CCCCN(C(=O)c1cc(-c2ccc(F)cc2)nc2ccccc12)c1c(N)n(CCCC)c(=O)[nH]c1=O	0%	-14	-10%	-15%	-7%	?
Cc1cnc(C(=O)Nc2ccccc2-c2ccc(C)o2)cn1	20µM*	29	-8%	-13%	0%	7.9µM*
COc1ccc(C2/C(=C(\O)c3cccc(OC)c3)C(=O)C(=O)N2c2ccccn2)cc1 (stereo not drawn)	-3%	-107*	-21%	nt	nt	6%
CC(=O)Nc1ccc(S(=O)(=O)N(Cc2ccccc2)Cc2ccccc2)cc1	11%	-61*	11%	-7%	-8%	nt
CCC(=O)Nc1ccccc1	-22%	1	-5%	8%	3%	?
COc1ccc(NC(=O)CSc2c3c(nc4ccc(Cl)cc24)CCCC3)cc1Cl	16%	-80*	?	-13%	-17%	nt
Oc1ccc(Cl)cc1-c1cc(-c2ccco2)[nH]n1	45µM*	-6	20%	-29%	-19%	-30%
COc1ccc(C(=O)Nc2ccc(N3CCN(C(=O)c4ccccc4C)CC3)cc2)cc1	1%	-82*	?	i	-18%	11µM*
CC(C)N(C(=O)CSc1ncnc2sc(-c3ccccc3)cc12)C(C)C	-22%	-31	-22%	nt	-14%	6%
